For assay [1], the system named is T1, PIP5K2B.
T1 construct: gene PIP4K2B
Particulars: Compound Concentration (nM):1000.

For assay [2], the system named is T2, PIP5K2C.
T2 construct: gene PIP4K2C
The following applies: Compound Concentration (nM):1000.

The test system of assay [3] is T3, PKAC-alpha.
T3 construct: gene PRKACA
The following applies: Compound Concentration (nM):1000.

Assay [4] has as its system T4, PKAC-beta.
T4 construct: gene PRKACB
Particulars: Compound Concentration (nM):1000.

Assay [5] relates to PKMYT1. The following applies: Compound Concentration (nM):1000.
Assay [6] concerns PKN1. The following applies: Compound Concentration (nM):1000.
The test system of assay [7] is PKN2. The following applies: Compound Concentration (nM):1000.
In assay [8] the test system is PKNB(M.tuberculosis). The following applies: 1 µM.
The subject of assay [9] is PLK1. Particulars: Compound Concentration (nM):1000.
Assay [10] concerns PLK2. The following applies: Compound Concentration (nM):1000.
Assay [11] concerns PLK3. The following applies: Compound Concentration (nM):1000.
Assay [12] concerns PLK4. The following applies: Compound Concentration (nM):1000.
Assay [13] has as its system PRKCD. The following applies: Compound Concentration (nM):1000.
Assay [14] concerns PRKCE. Particulars: Compound Concentration (nM):1000.
Assay [15] relates to PRKCH. The following applies: Compound Concentration (nM):1000.
In assay [16] the test system is PRKCI. The following applies: Compound Concentration (nM):1000.
Assay [17] has as its system PRKCQ. Particulars: Compound Concentration (nM):1000.
The subject of assay [18] is PRKD1. The following applies: Compound Concentration (nM):1000.
In assay [19] the test system is PRKD2. Particulars: Compound Concentration (nM):1000.
The subject of assay [20] is PRKD3. The following applies: Compound Concentration (nM):1000.
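Further: KINOMEscan scanMAX binding as percent activity remaining versus control; lower means stronger binding.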

`CCS(=O)(=O)c1ccc(OC)c(Nc2ncc(-c3cccc(OC)c3)o2)c1` [GW580509X]: the “Percent Control” value in [1] was 91%; in [2], 11%; in assay [3], 100%; in assay [4], 100%; in assay [5], 100%; in [6], 100%. The “Percent Control” value is listed as 100% in [7]; 100% in [8]; 92% in [9]; 86% in assay [10]; 94% in assay [11]; 50% in assay [12]. Besides, the “Percent Control” value in [13] is 100%; in assay [14], 62%; in [15] it was 100%; in assay [16] it was 100%; in [17] it was 100%; in [18], 100%. Further, the “Percent Control” value in [19] and in assay [20] was 100% throughout.

For `Cl.O=C(O[C@H]1CN[C@H](C#Cc2cc3ncnc(Nc4ccc5c(cnn5Cc5ccccc5)c4)c3s2)C1)N1CCOCC1` [GSK200398A], the “Percent Control” value in [1] was 100%; in [2], 98%; in [3], 100%; in assay [4], 93%; in assay [5], 96%; in assay [6], 88%. The “Percent Control” value is recorded as 69% in assay [7]; 91% in assay [8]; 76% in assay [9]; 92% in [10]; 91% in assay [11]; 69% in assay [12]. The “Percent Control” value was 100% in [13]; 88% in assay [14]; 100% in assay [15]; 100% in [16]; 64% in assay [17]; 100% in assay [18]. Further, the “Percent Control” value in [19] is 93%; in assay [20], 100%.

`COc1cc(C)c(N(C)C(=O)CN(C)C)cc1Nc1nc(Nc2cccc(F)c2C(N)=O)c2cc[nH]c2n1` [GSK2219385]: the “Percent Control” value in assay [1] is 100%; in [2], 92%; in assay [3], 100%; in [4] it was 100%; in assay [5], 78%; in assay [6], 89%. The “Percent Control” value stood at 88% in [7]; 63% in assay [8]; 81% in assay [9]; 100% in assay [10]; 94% in [11]; 84% in [12]. The “Percent Control” value in assay [13] is 100%; in assay [14], 100%; in assay [15], 100%; in [16] it was 82%; in assay [17], 92%; in assay [18], 100%. Further, the “Percent Control” value in [19] is 89%; in assay [20] it was 88%.

Regarding `COc1cc2ncn(-c3cc(O[C@H](C)c4ccccc4Cl)c(C(N)=O)s3)c2cc1OC` [GSK237701A], the “Percent Control” value in assay [1] is 15%; in assay [2], 20%; in assay [3], 100%; in assay [4], 96%; in assay [5] it was 100%; in assay [6] it was 100%. In addition, the “Percent Control” value in [7] was determined as 83%; in [8], 62%; in assay [10], 1.8%; in assay [11] it was 2%; in assay [12], 30%; in assay [13], 100%. The “Percent Control” value is 91% in assay [14]; 100% in [15]; 78% in assay [16]; 100% in [17]; 100% in assay [18]; 100% in assay [19]. The “Percent Control” value in assay [20] is 49%.

For the molecule `O=C(Nc1n[nH]c2nc(-c3ccc(O)cc3)c(Br)cc12)C1CC1` [SB-725317], the “Percent Control” value in assay [1] is 100%; in assay [2], 91%; in assay [3], 100%; in [4], 100%; in assay [5], 100%; in assay [6], 89%. The “Percent Control” value in [7] is reported as 100%; in [8], 31%; in [9], 100%; in assay [10], 83%; in [11], 88%; in [12] it was 82%. For the same molecule, the “Percent Control” value in assay [13] was 45%; in [14], 46%; in assay [15], 78%; in assay [16], 90%; in assay [17], 58%; in [18] it was 100%. The figures for the “Percent Control” value in [19] and in [20] were 100% and 99%, respectively.

For the molecule `COc1cccc(-n2ncc3c(N/N=C/c4ccncc4)ncnc32)c1` [GW784752X], the “Percent Control” value in [1] is 91%; in assay [2], 19%; in assay [3], 100%; in [4] it was 99%; in assay [5] it was 100%; in assay [6], 100%. The “Percent Control” value in [7] is recorded as 100%; in assay [8], 100%; in assay [9], 88%; in assay [10], 94%; in [11], 88%; in assay [12], 84%. Also, the “Percent Control” value was 100% in assay [13]; 100% in [14]; 99% in [15]; 72% in [16]; 100% in assay [17]; 100% in [18]. Moreover, the “Percent Control” value was 100% in assay [19] and 91% in [20].

Regarding `CN(C)c1cc2c(Nc3ccc4c(cnn4Cc4ccccc4)c3)ncnc2cn1` [GW282974X], the “Percent Control” value is 100% in [1]; 100% in [2]; 100% in assay [3]; 95% in assay [4]; 73% in assay [5]; 90% in assay [6]. For the same molecule, the “Percent Control” value in assay [7] worked out at 88%; in assay [8], 68%; in [9], 71%; in [10], 100%; in assay [11] it was 100%; in assay [12] it was 66%. The “Percent Control” value in assay [13] is 100%; in [14], 100%; in [15], 97%; in assay [16], 88%; in assay [17] it was 100%; in [18], 100%. Moreover, the “Percent Control” value in assay [19] is 95%; in [20], 89%.

Take `CC(C)COC(=O)c1ccc2c(c1)/C(=C/Nc1ccc(S(N)(=O)=O)cc1)C(=O)N2` [GW416981X]: the “Percent Control” value in [1] is 100%; in assay [2] it was 65%; in assay [3], 100%; in assay [4], 100%; in assay [5] it was 100%; in assay [6], 100%. The “Percent Control” value in assay [7] amounted to 71%; in assay [8], 86%; in assay [9], 100%; in [10], 59%; in assay [11], 83%; in [12], 64%. The “Percent Control” value in [13], in [14], in [15], in assay [16], in [17] and in [18] was 100% in each case. For the same molecule, the “Percent Control” value in assay [19] is 100%; in assay [20], 61%.

Turning to `NS(=O)(=O)c1ccc(Nc2ncc(-c3ccccc3)o2)cc1` [GW572399X], the “Percent Control” value in assay [1] was 100%; in assay [2], 29%; in assay [3], 100%; in [4] it was 100%; in assay [5], 100%; in assay [6], 100%. In addition, the “Percent Control” value in assay [7] amounted to 100%; in [8], 76%; in assay [9], 100%; in [10] it was 86%; in [11], 86%; in assay [12], 100%. Also, the “Percent Control” value in assay [13], in [14], in assay [15], in [16], in assay [17] and in [18] was 100% each time. Besides, the figures for the “Percent Control” value in assay [19] and in [20] were 100% and 61%, respectively.

`Cc1cc(O)cc(C)c1/C=C/c1cncc(C(N)=O)c1` [GW435821X]: the “Percent Control” value in assay [1] is 100%; in assay [2], 84%; in assay [3], 100%; in assay [4], 100%; in assay [5], 74%; in assay [6], 100%. Besides, the “Percent Control” value in [7] is 65%; in assay [8] it was 99%; in assay [9], 100%; in assay [10] it was 93%; in assay [11], 90%; in assay [12], 85%. The “Percent Control” value was 87% in [13]; 93% in assay [14]; 100% in assay [15]; 100% in assay [16]; 90% in assay [17]; 100% in assay [18]. Further, the “Percent Control” value in [19] was 100%; in assay [20], 79%.

(Values after publication PMC7826789 (International Journal of Molecular Sciences, 2021).)
